Source: PubChem BioAssay AID493185 (National Center for Advancing Translational Sciences (NCATS), 2011)
The source made the active and inactive calls. Where a call stands in place of a potency, no number is given. The call rests on the fitted dose curve; in most records, active means well fitted activation curve with a large enough effect; inconclusive means small, poorly fitted or top-dose-only effect; inactive means no such curve, though single readings can be large or run the other way.

Assay: Counterscreen for Identifying a Potential Treatment of Ataxia-Telangiectasia: Hit Validation
Details: cell-free AlphaLISA/AlphaScreen artifact counterscreen, PBS only, no cells; series mostly up to 76.9 µM
Outline: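 Cell-free AlphaLISA counterscreen: compounds (up to 76.7 uM final) in PBS with detection mix of anti-pKAP1 and anti-KAP1 antibodies on donor/acceptor beads plus lysis buffer, incubated 6 hr at 25C before AlphaScreen read.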
Potency means the concentration at half of the fitted maximal effect.

SMILES	Potency
COC(=O)c1ccc2[nH]c3cccc(/C(=C/c4ccccc4)c4ccccc4)c3c2c1	inactive
O=C(N/N=C/c1cccc2ccccc12)c1cccnc1	inactive
CCOc1cc(/C=C/c2nc3ccccc3c(=O)[nH]2)ccc1O	inactive
COc1cc(/C=N/NC(=O)c2c(C)nc3ccc(Cl)cn23)cc(OC)c1OC	58.2 µM (active)
CCOc1ccccc1CNC(=O)Cn1c(=O)oc2ccccc21	inactive
COc1ccccc1N1CN(CCc2ccccc2)CNC1=S	inactive
O=S(=O)(C/C(=C/CO)S(=O)(=O)c1ccccc1)c1ccccc1	inactive
CC(C)(CO)NC(=O)c1ccc2c(c1)C(=O)c1ccccc1-2	inactive
CCCN1CN(c2ccccc2)C(=S)N(c2ccccc2)C1	inactive
CC(C)OP(=O)(OC(C)C)C(O)c1ccc(N(C)C)cc1 (stereo not given)	inactive
CCOC(=O)CN(C(=O)CSc1nnc(COc2ccc(OC)cc2)n1CC)c1ccccc1	inactive
CCOC(=O)C1=C(O)C(=O)N(Cc2ccccc2)C1	inactive
CC(=O)c1ccc([N+](=O)[O-])c(CS(=O)(=O)c2ccc(Cl)cc2)c1	inactive
CC(C)c1ccc(C(C(=O)NC2CCCCC2)N(C(=O)c2ccccn2)c2cccnc2)cc1 (stereo not given)	inactive
COc1ccc(C2NC(=S)NC3=C2N2CCC3CC2)cc1 (stereo not given)	inactive
CCOC(=O)N1CCN(c2nc(N(c3ccccc3)c3ccccc3)nc(-n3ccnc3)n2)CC1	inactive
COc1ccc(C(=O)N2CCCC2(C#N)c2ccccc2)cc1[N+](=O)[O-] (stereo not given)	inactive
O=C(c1nn2c(C(F)(F)F)cc(-c3ccc(F)cc3)nc2c1Cl)N1CCOCC1	inactive
CCOC(=O)C1CCN(C(=O)c2cc3cc(Cl)ccc3[nH]2)CC1	inactive
CCCCC(=O)NC(c1ccco1)c1c(O)ccc2ccccc12 (stereo not given)	inactive

SMILES	Potency
CCC(C)NC(=O)c1cn(CCOC)c(=O)c2c1c1ccccc1n2C (stereo not given)	inactive
O=C(NCc1ccccc1)c1cccnc1Sc1ccccc1	inactive
Cc1ccc(NC(=O)NC(=O)N(C(C)C)S(C)(=O)=O)nc1	inactive
COc1ccc2nc(C)cc(Nc3ccc(C(=O)O)cc3)c2c1	inactive
COc1ccc(NCc2cc(=O)oc3cc(NC(C)=O)ccc23)cc1	inactive
CC(=O)Nc1ccc(S(=O)(=O)NCC2(N3CCOCC3)CCCCC2)cc1	inactive
COc1ccc(NS(=O)(=O)c2ccc(N3CC(O)=C(c4ccccc4)C3=N)cc2)cc1	inactive
CCOc1ccc(NC2=CC(=O)CCC2)cc1	inactive
CCOc1cccc(C(=O)Nc2ccccc2N2CCN(C(=O)C(C)C)CC2)c1	inactive
CCOC(=O)N1CCC(NC(=O)C2CCN(S(=O)(=O)c3cccc4cccnc34)CC2)CC1	inactive
Cc1cc(C)c2c(Cn3ccnc3)cc(=O)oc2c1	inactive
COc1ccc(N(CCC#N)C(=O)/C(C#N)=C\c2cccs2)cc1	inactive
COc1cccc(/C=N/NC(=O)c2cc3cc([N+](=O)[O-])ccc3s2)c1O	inactive
C[C@H](NC(=O)OC(C)(C)C)C(=O)NCC1CCC(C(=O)N[C@@H](Cc2ccccc2)C(=O)O)CC1 (stereo not given in full)	inactive
CC(C)(C)C1CCC2(CC1)SCC(=O)N2c1ccccc1 (stereo not given)	inactive
CN(C)S(=O)(=O)c1ccc(NC(=O)c2ccc([N+](=O)[O-])cc2)cc1	inactive
CC1CCCC(C)N1C(=O)COC(=O)Cc1ccc(Cl)cc1 (stereo not given)	inactive
Cc1ccc2c(c1)sc(=NC(=O)C1CC1)n2C	inactive
N=c1ccn(Cc2ccc([N+](=O)[O-])cc2)cc1	inactive
Cc1nc2sc(C(N)=O)c(N)c2c2c1CCCC2	inactive
